Each structure is given as a SMILES string. Inconclusive results are not listed. Calls of active or inactive are those of the source. How the source made its calls: active means hit-call score of the fitted dose curve at least 0.9, where 1 is the maximum; inconclusive means response in the unintended direction; inactive means score below 0.9.

This passage reports AC50 and outcome results from PubChem BioAssay AID2284383 (EPA ToxCast).

The target of the assay is human Retinoic Acid Receptor gamma (RARg) Agonism, RARG (gene 5916) (UniProt P13631). Kind of assay: ERF_TW_NR_COA_hRARG: Eurofins (ERF) Nuclear Receptor (NR) Functional Coactivator Assay for human Retinoic Acid Receptor gamma (RARg) Agonism. On the procedure: ERF_TW_NR_COA_hRARG is a biochemical, single-readout assay that uses extracted gene-proteins in a cell-free assay. Measurements were taken 16 hours after chemical dosing in a 96-well plate. […] It is designed to measure FRET using a type of binding reporter as detected by fluorescence intensity of AM580 with fluorimetry technology.Data from the assay component ERF_TW_NR_COA_hRARG was analyzed at the assay endpoint, ERF_TW_NR_COA_hRARG, in the positive analysis fitting direction relative to DMSO as the negative control and baseline of activity. Using a type of binding reporter, gain-of-signal activity can be used to understand changes in binding as they relate to gene RARG. To generalize the intended target to other relatable targets, this assay endpoint is annotated to the nuclear receptor intended target family, where the subfamily is non-steroidal.
Sequence of human Retinoic Acid Receptor gamma (RARg) Agonism, RARG (gene 5916) (P13631 whole entry, looked up): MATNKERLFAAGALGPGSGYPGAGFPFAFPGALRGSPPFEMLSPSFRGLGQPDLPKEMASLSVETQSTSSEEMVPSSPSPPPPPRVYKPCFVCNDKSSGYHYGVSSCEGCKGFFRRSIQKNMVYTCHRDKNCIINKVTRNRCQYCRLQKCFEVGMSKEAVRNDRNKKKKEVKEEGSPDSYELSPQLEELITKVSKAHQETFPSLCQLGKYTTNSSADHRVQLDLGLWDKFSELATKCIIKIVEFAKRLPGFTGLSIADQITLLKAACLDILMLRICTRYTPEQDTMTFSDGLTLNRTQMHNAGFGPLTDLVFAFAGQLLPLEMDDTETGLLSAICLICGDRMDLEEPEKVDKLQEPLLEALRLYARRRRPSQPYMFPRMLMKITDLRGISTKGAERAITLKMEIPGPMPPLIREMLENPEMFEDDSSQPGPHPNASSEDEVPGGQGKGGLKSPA
Human recombinant retinoic acid receptor […] (RARgamma) receptors expressed in bacteria are used. Test compound and/or vehicle is incubated with the 25 nM receptors and binding buffer in modified Tris-HCl buffer pH 7.4 for 16 hours at 4C. Determination of the amount of complex formed is read spectrofluorimetrically (excitation:337 nm, emission:620/665 nm). Test compound-induced increase in fluorescence by 50 percent or more (>/= 50%) relative to the 0.3 uM AM580 response indicates possible RARgamma receptor agonist activity. […] Membrane protein may change from lot to lot, the concentration used will be adjusted if necessary.
The term AC50 denotes the midpoint of the concentration-response curve, whichever way the signal moves. Turning to `ClC1=C(Cl)[C@]2(Cl)[C@@H]3[C@@H]4C[C@@H]([C@H]5O[C@@H]45)[C@@H]3[C@@]1(Cl)C2(Cl)Cl`, the AC50 was 6.6 µM (active).

With `ClC1=C(Cl)[C@]2(Cl)[C@@H]3[C@H]4C[C@H]([C@@H]5O[C@H]45)[C@@H]3[C@@]1(Cl)C2(Cl)Cl`, the concentration at half-maximal activity (AC50) was 6.15 µM (active). Turning to `Cc1ccc2cc3c(ccc4ccccc43)c3c2c1CC3`, the compound was classed as inactive.
